Shown are actives, neighbours in structure and some others; about 17% of the full set was active somewhere.
HT1080 IDH1KD tx = qHTS for induction of synthetic lethality in tumor cells producing 2HG: qHTS for the HT-1080-IDH1KD cell line | HT-1080 IDH1 knockdown viability, ATP luminescence, 48 h | Potency, µM (top dose mostly 46.1 µM), most hits filed as cytotoxic | AID 686971, 2013 | actives 2% (n = 360,000)
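% activity derives from luminescence (CellTiter-Glo), normalised to DMSO and no-cell wells. HT-1080-IDH1KD cells, 750/well, had 48 h compound exposure at 37 °C.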
HT1080-NT tox = qHTS for induction of synthetic lethality in tumor cells producing 2HG: qHTS for the HT-1080-NT fibrosarcoma cell line; actives 1.6% (n = 360,000); HT-1080-NT fibrosarcoma viability, CellTiter-Glo ATP luminescence, 48 h; AID 686970, 2013; Potency, µM (top dose mostly 46.1 µM), hits mostly cytotoxic;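 note: NT is the 2HG producing partner of a matched IDH1 knockdown line; nearly all actives have a fitted effect of over 55% in size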
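Fibrosarcoma NT cells, 750 per well in 5% FBS RPMI, were exposed to compound for 48 hours. Viability: CellTiter-Glo luminescence.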
TDP1 cell CPT = qHTS for Inhibitors of human tyrosyl-DNA phosphodiesterase 1 (TDP1): qHTS in cells in presence of CPT; chicken DT40 Tdp1-/-;hTDP1 cells + 20 nM CPT, ATP luminescence, 48 h; Potency, µM (doses to about 46.2 µM), usual class: inhibitors; actives 12% (n = 420,000); note: nearly all actives have a fitted effect of over 55% in size
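Cell growth measured by CellTiter-Glo luminescence after a minimum 48 h, 37 C compound exposure with 20 nM CPT in Tdp1-knockout DT40 cells stably expressing hTDP1, seeded 400/well; qHTS titration format.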
TGFb inhibitor = qHTS for Inhibitors of TGF-b; HepG2 CAGA-GFP TGF-b/SMAD3 reporter, GFP fluorescence, 18 h; TGF-beta stimulated, 500 pg/mL final; Potency, µM (highest dose often 46.1 µM), hits mostly inhibitors; actives 1.2% (n = 410,000); note: nearly all actives have a fitted effect of over 65% in size
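Read-out: total well GFP (ex488/em500-530) summed from mean per-cell fluorescence. Cells: HEPG2 CAGA-GFP, 1% FBS DMEM, 18 h at 37 degrees C with 500 pg/mL final TGF-beta. Unstimulated wells served as the full-inhibition control; stimulated DMSO wells = 0%.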
TDP1 cell noCPT = qHTS for Inhibitors of human tyrosyl-DNA phosphodiesterase 1 (TDP1): qHTS in cells in absence of CPT. DT40 Tdp1-/- hTDP1 cells, no CPT, ATP luminescence, 48 h. actives 15% (n = 420,000). Potency, µM (series often up to 46.2 µM), most hits filed as inhibitors. AID 686978, 2013; note: nearly all actives have a fitted effect of over 55% in size
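Stably hTDP1-transfected Tdp1-null chicken DT40 cells were treated with library compounds minus camptothecin and grown for at least 48 hr at 37 °C, after which cellular ATP was quantified by luminescence.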
HepG2 tox = qHTS for Inhibitors of TGF-b: Cytotox Counterscreen | HepG2 CAGA-GFP viability, ATP luminescence, 18 h | Potency, µM (highest dose often 46.1 µM), actives largely listed as cytotoxic | actives 0.76% (n = 410,000) | AID 588856, 2011
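CellTiter-Glo luminescence gave cytotoxicity after 18 hours at 37 degrees C. The cells were HepG2 CAGA-GFP in 1% FBS DMEM, stimulated with 500 pg/mL TGF-beta after compound addition. %Activity was normalised to no-cell wells (complete cell-killing) and DMSO (no toxicity), and curves were fitted and classified.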
Of the large screens only hits and unclear results are named; the others gave an inactive call. Calls come from the whole dose curve; as a rule, active = well fitted curve in the direction sought with a large enough effect; inconclusive = small, poorly fitted or top-dose-only effect, or another doubt; inactive = no such curve, though single readings can be large; an effect the other way counts as inactive or inconclusive.

COc1ccc(-n2nc(C(=O)c3cccs3)cc(-c3nc4ccccc4[nH]3)c2=N)cc1	TDP1 cell CPT 5.8µM, TDP1 cell noCPT 5.8µM
COC(=O)c1[nH]c2ccccc2c1NC(=O)CN1CCN(c2cccc(Cl)c2)CC1	TDP1 cell CPT 26µM, TGFb inhibitor inconclusive, TDP1 cell noCPT 16µM
CC(C)C(c1nnnn1Cc1ccc(F)cc1)N1CCN(C(=O)c2ccco2)CC1 (configuration not stated)	TDP1 cell CPT inconclusive, TDP1 cell noCPT 16.4µM
CCN1CCN(CNC(=O)c2cnccn2)CC1	TDP1 cell CPT 18µM
NS(=O)(=O)c1ccc(N2CCN(C(=O)C3COc4ccccc4O3)CC2)nc1 (configuration not stated)	TDP1 cell CPT inconclusive, TDP1 cell noCPT inconclusive
Cc1[nH]c2ccccc2c1C(O)c1ccncc1 (configuration not stated)	none
CN1CCc2nc(SCc3ccc(Cl)cc3)c(C#N)c(-c3cccs3)c2C1	HT1080 IDH1KD tx inconclusive, TDP1 cell CPT 16µM, TGFb inhibitor inconclusive, TDP1 cell noCPT inconclusive
Cc1ccc(CNC(=O)c2ccc3c(c2)N(Cc2cccc(Cl)c2)C(=O)CS3)cc1	TDP1 cell CPT inconclusive, TDP1 cell noCPT 21µM (no result: HT1080 IDH1KD tx, HT1080-NT tox)
Cc1noc(C)c1-c1nccc(NCc2cccnc2)n1	none (no result: HT1080 IDH1KD tx, HT1080-NT tox, TGFb inhibitor, HepG2 tox)
CCn1c(CSCc2ccc(C)cc2)n[nH]c1=S	TDP1 cell noCPT inconclusive
Cn1c(=O)n(C)c2cc(N3CCCCC3)c(NC(=O)c3c(F)cccc3F)cc21	TDP1 cell CPT 13µM, TDP1 cell noCPT 26µM (no result: HT1080 IDH1KD tx, HT1080-NT tox)
O=C(Nc1cc2c3c(c1)C1CCCC1CN3CC1CCCC21)c1ccccc1 (configuration not stated)	TDP1 cell CPT inconclusive, TDP1 cell noCPT inconclusive
COc1cc(CN2CCC3(CC2)c2ccccc2[C@@H](NC(=O)c2ccccc2OC)[C@@H]3O)ccc1F	TDP1 cell noCPT 18µM (no result: HT1080 IDH1KD tx, HT1080-NT tox, TGFb inhibitor, HepG2 tox)
CCCC(NCC(=O)Nc1cc(S(=O)(=O)N2CCOCC2)ccc1OC)c1ccccc1 (configuration not stated)	TDP1 cell CPT 16µM, TDP1 cell noCPT 15µM
CCOc1ccc(NC(=O)CC2C(=O)N(c3ccc(C)cc3)C(=O)N2Cc2ccc(OC)cc2)cc1 (configuration not stated)	TDP1 cell CPT inconclusive, TDP1 cell noCPT 23µM (no result: HT1080 IDH1KD tx, HT1080-NT tox)
COCCSc1ccccc1C(=O)N1CCc2ccccc2C1	none
C(=C\c1ccccc1)/CN1CCN(C(c2ccccc2)c2ccccc2)CC1	TDP1 cell CPT inconclusive, TDP1 cell noCPT inconclusive
COc1ccc(C(C)NC(=O)c2ccc([N+](=O)[O-])cc2)cc1OC (configuration not stated)	TDP1 cell CPT 0.92µM, TDP1 cell noCPT 0.52µM
CCOC(=O)c1ccc(NC(=O)CC2C(=O)N(c3ccccc3)C(=O)N2Cc2ccc(C)cc2)cc1 (configuration not stated)	TDP1 cell CPT inconclusive, TDP1 cell noCPT 23µM (no result: HT1080 IDH1KD tx, HT1080-NT tox)
CCOc1ccccc1NC(=O)Cc1coc2c(C)c(C)ccc12	TDP1 cell CPT inconclusive, TDP1 cell noCPT inconclusive (no result: HT1080 IDH1KD tx, HT1080-NT tox)
CCOc1ccc(OCC)c(NS(=O)(=O)c2cc(-c3cc(C)no3)ccc2C)c1	none (no result: HT1080 IDH1KD tx, HT1080-NT tox)
CC(=O)c1ccc(NC(=O)C(C)N2CCN(C/C=C/c3ccccc3)CC2)cc1 (configuration not stated)	TDP1 cell noCPT inconclusive
O=S(=O)(Nc1c(S(=O)(=O)c2ccccc2)c2nc3ccccc3nc2n1C1CCCCC1)c1ccccc1	HT1080 IDH1KD tx 16µM, HT1080-NT tox inconclusive, TDP1 cell CPT 9.2µM, TGFb inhibitor inconclusive, TDP1 cell noCPT 5.2µM
COc1ccc(O)c(/C=N/NC(=O)c2cccc(N3CCCC3=O)c2)c1	HT1080 IDH1KD tx inconclusive, HT1080-NT tox inconclusive, TDP1 cell CPT 5.2µM, TDP1 cell noCPT 3.3µM
CCOC(=O)C1(CCCc2ccccc2)CCN(C(=O)c2ocnc2C)CC1	TDP1 cell noCPT inconclusive
COc1cc(=O)n2c(c1C(=O)NCc1ccc3c(c1)OCO3)CCN(C(=O)c1ccc(C)cc1)CC2	none (no result: HT1080 IDH1KD tx, HT1080-NT tox, TGFb inhibitor, HepG2 tox)
CC(=O)Nc1cc(-c2cccc(C(=O)NCCN(C)C)c2)cn2c(-c3ccc(S(C)(=O)=O)cc3)cnc12	none
Cc1cc(Br)ccc1NC(=O)CN(C)C(=O)C1CCN(c2ncnc3sc(C)c(C)c23)CC1	HT1080 IDH1KD tx inconclusive, HT1080-NT tox inconclusive, TDP1 cell CPT inconclusive, TGFb inhibitor inconclusive, TDP1 cell noCPT 21µM
C/C(=N/NC(=O)c1ccc2c(c1)OCO2)c1ccc(Br)s1	none
CCCS(=O)(=O)NC(=O)C1(C)CCN(C(=O)c2ccccc2OC(C)=O)C1 (configuration not stated)	none
CC(=O)C1=CCC(c2ccc(Cl)cc2)N(S(=O)(=O)c2ccccc2C)C1 (configuration not stated)	HT1080 IDH1KD tx 16.4µM, HT1080-NT tox inconclusive, TDP1 cell CPT 29.1µM, TGFb inhibitor inconclusive, TDP1 cell noCPT 23.1µM
COc1ccc(-c2csc3ncnc(N4CCN(S(=O)(=O)c5cccs5)CC4)c23)cc1	TDP1 cell CPT inconclusive, TGFb inhibitor inconclusive, TDP1 cell noCPT inconclusive
COc1cc(C(O)c2nc(-c3cccc(C#N)c3)cs2)ccc1F (configuration not stated)	TDP1 cell CPT inconclusive, TDP1 cell noCPT inconclusive
COc1ccc(-c2coc3ccc(OC4OC(COC(C)=O)C(OC(C)=O)C(OC(C)=O)C4OC(C)=O)cc3c2=O)cc1 (configuration not stated)	TDP1 cell CPT 2.7µM, TDP1 cell noCPT 1.1µM (no result: HT1080 IDH1KD tx, HT1080-NT tox, TGFb inhibitor, HepG2 tox)
